Source: PubChem BioAssay
An excerpt weighted towards active compounds, which were near 2.3% of everything screened.
MEKK2wt PB1 HTS – raises or lowers MEK5 binding to wildtype human MEKK2 PB1 domain | binding response (% of control), % at 10 µM | AID 1531 | bead flow cytometry, Alexa488-MEK5 binding to MEKK2 WT; actives lie on both sides | 290,000 tested, 1.1% active | Q9Y2U5; in the data active = binding response below about 67% or above about 130%
UBC13 polyUb – inhibitors of human UBC13 polyubiquitin chain formation; P61088; TR-FRET; inhibition, % at 20 µM; 330,000 tested, 0.47% active; AID 485273; in the data active = inhibition above about 45%, passing the limit was not always enough
MEKK3 PB1 HTS – raises or lowers MEK5 binding to the human MEKK3 PB1 domain | Q99759 | bead-based flow cytometry, Alexa488-MEK5 binding to MEKK3; actives lie on both sides; 0 = blocked by unlabeled MEK5, 100 = vehicle | binding response (% of control), % at 10 µM | 290,000 tested, 1.4% active;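 active = binding response more than 3 SD above or below the average of its plate-row segment, actives on both sides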;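 also: Alexa488 bead fluorescence after subtracting the streptavidin-only scavenger bead signal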
Target sequence (Q99759 whole entry, looked up, the tested form may be a part): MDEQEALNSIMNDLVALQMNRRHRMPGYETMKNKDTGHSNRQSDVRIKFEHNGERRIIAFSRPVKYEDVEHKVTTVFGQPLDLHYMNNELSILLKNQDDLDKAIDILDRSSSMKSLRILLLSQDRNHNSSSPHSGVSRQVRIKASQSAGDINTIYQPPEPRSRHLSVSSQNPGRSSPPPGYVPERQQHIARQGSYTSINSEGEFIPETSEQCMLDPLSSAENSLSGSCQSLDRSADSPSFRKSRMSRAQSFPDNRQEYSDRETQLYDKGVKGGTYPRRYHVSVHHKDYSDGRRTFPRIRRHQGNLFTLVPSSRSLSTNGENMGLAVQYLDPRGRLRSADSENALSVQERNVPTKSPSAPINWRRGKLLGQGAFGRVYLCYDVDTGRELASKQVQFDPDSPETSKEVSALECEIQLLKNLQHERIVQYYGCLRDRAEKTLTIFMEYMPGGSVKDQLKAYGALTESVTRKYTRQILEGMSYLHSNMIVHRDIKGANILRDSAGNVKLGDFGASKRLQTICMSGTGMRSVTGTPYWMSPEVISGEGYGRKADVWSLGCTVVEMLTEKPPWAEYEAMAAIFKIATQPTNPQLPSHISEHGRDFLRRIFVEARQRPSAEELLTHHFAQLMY
MEKK2 mut-MEK5 – signal of MEK5 binding to mutant human MEKK2 PB1 domain. percent response, % at 10 µM. 290,000 tested, 0.35% active. bead flow cytometry, Alexa488-MEK5 binding to MEKK2 mutant; in the data active = percent response above about 24%, passing the limit was not always enough
MEKK2wt confirm – raises or lowers MEK5 binding to wildtype human MEKK2, retest; shares compounds with MEKK3 PB1 HTS; bead flow cytometry, Alexa488-MEK5 binding to MEKK2 WT; actives lie on both sides; binding response (% of control), % at 10 µM; 5,900 tested, 2.4% active; AID 1892; in the data active = binding response below about 16% or above about 210%; inactive = in between
MEKK2mut confirm – signal of MEK5 binding to mutant human MEKK2, retest; 5,900 tested, 2% active; AID 1893; percent response, % at 10 µM; shares compounds with MEKK3 PB1 HTS; bead flow cytometry, Alexa488-MEK5 binding to MEKK2 mutant; in the data active = percent response mostly above about 71%, no sharp cut-off; inactive = mostly below about 38%;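 also: higher means compound restores mutant binding toward wildtype level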
MEKK3-MEK5 inh – confirmation of inhibitors of MEK5 binding to human MEKK3 | shares compounds with MEKK3 PB1 HTS | bead flow cytometry, Alexa488-MEK5 binding to MEKK3; active compounds read low | binding response (% of control), % at 10 µM | 5,900 tested, 1.8% active | AID 1894;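 active = binding response below 72% of control, or above a set upper limit, though filed actives all read lower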;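 also: 100% = DMSO only wells and 0% = binding blocked by excess unlabeled MEK5; lower values mean stronger disruption of MEK5 binding to MEKK3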
Starred values were filed as active, the others as inactive; . = not tested or not shown; [ ] = remark or other dose.

SMILES | MEKK2wt PB1 HTS | UBC13 polyUb | MEKK3 PB1 HTS | MEKK2 mut-MEK5 | MEKK2wt confirm | MEKK2mut confirm | MEKK3-MEK5 inh
CN(C)CCCNc1ccc(-c2cc(Nc3cccc(Cl)c3)ncn2)cn1 | 159* | 42 | 93 | 15 | 137 | 14 | 106
COc1ccc(CN(CCc2ccccc2)Cc2ccccc2)cc1OC | 109 | -1 | 104 | 10 | . | . | .
CCCOc1cccc(C(=O)NC(=S)Nc2cccc(NC(=O)c3ccccc3Cl)c2)c1 | 99 | -3 | 113 | -1 | . | . | .
COc1cccc(OC)c1NC(=O)Cc1nn(C)c(=O)c2ccccc12 | 123 | 9 | 125* | 8 | 98 | 1 | 98
Cc1ccc(NC(=O)CSC2=C(C#N)C(c3ccc4c(c3)OCO4)CC(=O)N2)cc1C (centres undefined) | 85 | 22 | 81*[inhibitor] | -6 | 96 | -6 | 97
CCOC(=O)c1sc(NC(=O)COC(=O)C(CCSC)NC(C)=O)nc1C (centres undefined) | 78 | 15 | 61*[inhibitor] | -2 | 98 | -9 | 93
COc1cc(CCCN2C(=S)NC[C@@H]2c2ccccc2)cc(OC)c1OC | 97 | 11 | 80*[inhibitor] | 0 | 107 | 9 | 108
CC(C)CNC(=O)c1cc([N+](=O)[O-])ccc1N1CCOCC1 | 95 | -3 | 101 | 1 | . | . | .
CC(=O)OC1OCCOC1NC(=S)NCc1ccco1 (centres undefined) | . | -8 | 1.0*[inhibitor] | -35 | 98 | -2 | 95
COc1ccc(Nc2cc(Cl)nc(N)n2)cc1OC | 98 | 10 | 99 | -2 | . | . | .
Cc1cc(C)c(NC(=O)C2CCCN2CCOC(=O)c2ccccc2)c(C)c1 (centres undefined) | 106 | 12 | 142* | 0 | 109 | 5 | 106
COc1cc(OC)c2c(-c3ccccc3)cc(=O)oc2c1C(CC(=O)N1CCOCC1)c1ccc(N(C)C)cc1 (centres undefined) | 99 | 3 | 102 | 1 | . | . | .
COc1ccc(CNc2nc(-c3cccnc3)nn2C(C)=O)cc1 | 7.0*[inhibitor] | -2 | 5.0*[inhibitor] | -42 | 107 | 2 | 106
NC(=S)N=Nc1c(O)n(CC(=O)Nc2ccccc2)c2ccccc12 | 106 | -5 | 108 | 9 | . | . | .
O=C(NP(=O)(N1CCCC1)N1CCCC1)C1=C(N2CCOCC2)/C(=C/c2cccc([N+](=O)[O-])c2)CC1 | 100 | -6 | 104 | 0 | . | . | .
CC1CCN(CCCNC(=O)C2CCN(S(=O)(=O)N3CCCCC3)CC2)CC1 | 115 | 0 | 123* | 13 | 103 | 0 | 102
Cc1cc(C)nc(SCC(=O)n2c3c(c4ccccc42)CCCC3)n1 | 106 | 11 | 153* | 0 | 105 | 5 | 104
Cc1cc(C)c2c(n1)sc1c(O)cc(=O)[nH]c12 | 114 | 4 | 122* | 8 | 112 | 12 | 107
COc1ccc(-c2nn(-c3ccccc3)cc2CN(C)CCn2ccnc2C)c(F)c1 | 57 | 1 | 44*[inhibitor] | -37 | 90 | -3 | 96
Cc1ccccc1OCCNc1cc(N2CCNCC2)ccc1[N+](=O)[O-] | 162* | -3 | 110 | 35 | 167 | 34 | 104
COc1ccc(/C=C/C(=O)C2C(=O)C=C(C)OC2=O)cc1O (centres undefined) | 111 | 10 | 106 | 12 | . | . | .
COc1ccc(C2=NN(S(C)(=O)=O)C(c3cccs3)C2)cc1OC (centres undefined) | 85 | -4 | 91 | -10 | . | . | .
c1ccc(N2CCCCC2)c(Nc2nc3ccccc3n3cnnc23)c1 | 99 | 2 | 106 | 4 | . | . | .
C/C(=N\NC(=O)Cc1c(C)[nH][nH]c1=O)c1cccc(Br)c1 | 50 | 11 | 49*[inhibitor] | -12 | 98 | -6 | 100
COc1ccc(CC(=O)Nc2nc3ccccc3[nH]2)cc1 | 95 | 2 | 96 | -11 | . | . | .
SMILES | MEKK2wt PB1 HTS | UBC13 polyUb | MEKK3 PB1 HTS | MEKK2 mut-MEK5 | MEKK2wt confirm | MEKK2mut confirm | MEKK3-MEK5 inh
CC(C)(C=O)C1=CC(=O)c2ccccc2C1=O | 105 | . | 154* | 1 | 96 | -2 | 99
COc1ccc(-c2nc3c(c(=O)c4ccccc4n3C)c(=O)n2Cc2ccccc2)cc1 | 105 | 1 | 149* | 0 | 99 | 3 | 102
Cc1cc(C)n2nc(C(=O)OCC(=O)Nc3ccc(C)c(S(=O)(=O)N4CCOCC4)c3)nc2n1 | . | -11 | . | . | . | . | .
CCCCCc1cc(=O)oc2c(C(CCN3CCN(c4ccccc4)CC3)c3ccc(N(C)C)cc3)c(OC)cc(OC)c12 (centres undefined) | 123 | 14 | 107 | 14 | . | . | .
Nc1ccnc(=O)[nH]1 | . | 4 | . | . | . | . | .
Cc1ccc(S(=O)(=O)N2CCCCC2)cc1NS(=O)(=O)c1ccc(Cl)c(C(=O)O)c1 | . | -7 | . | . | . | . | .
Oc1ccc(N=Nc2cccc(Cl)c2)cc1C=Nc1ccc(N2CCOCC2)cc1 | 100 | . | 97 | 4 | . | . | .
CCN(CC)C(=O)COc1ccc(-c2nnc(Nc3ccc(OC)c(C(=O)NC)c3)c3ccccc23)cc1 | 93 | -10 | 92 | -15 | . | . | .
C#CCOCCOCCOCCNc1nc(N2CCN(C(=O)[C@H]([C@@H](C)CC)n3cc(CCCN=C(N)N)nn3)CC2)nc(N2CCN(C(=O)[C@H](C)n3cc(CCCN=C(N)N)nn3)CC2)n1 | 124 | 9 | 104 | 4 | . | . | .
CCCN1C(=O)c2cc(C(=O)Nc3ccc(OC)cc3OC)ccc2C1Nc1ccc(OC)cc1OC (centres undefined) | 93 | 2 | 97 | -2 | . | . | .
CCNC(=S)N(CCc1c(C)[nH]c2ccc(F)cc12)Cc1cccnc1 | 133 | 11 | 107 | 35* | 121 | 12 | 103
COc1cc(CCCN2C(N)=NC[C@@H]2Cc2ccccc2)cc(OC)c1OC | 100 | 1 | 97 | 4 | . | . | .
O=C(Nc1nn[nH]n1)c1cc(-c2ccc(Cl)c(Cl)c2Cl)nc2ccccc12 | 139* | -5 | 104 | 12 | 86 | -9 | 89
COc1ccc(C2CC2/C(C)=N/OC(=O)c2cccs2)cc1 (centres undefined) | 105 | -9 | 99 | 1 | . | . | .
O=C(O)c1ccc(Cl)c(S(=O)(=O)NC(Cc2ccccc2)C(=O)O)c1 (centres undefined) | . | -8 | . | . | . | . | .
COc1ccnc(Oc2ccccc2)c1C(=O)N/C=N/OCc1ccccc1F | 71 | 5 | 66 | -31 | . | . | .
COc1ccc(C2CC(=O)Oc3c(C(CCN4CCCCC4)c4ccc(N(C)C)cc4)c(OC)cc(OC)c32)cc1 (centres undefined) | 156* | 26 | 95 | 17 | 141 | 28 | 105
Cc1c(CCOC(=O)c2ccc([N+](=O)[O-])cc2)sc[n+]1CC(=O)c1ccccc1 | 110 | 13 | 104 | 1 | . | . | .
CCOC(=O)C1CCN(CC(O)COc2ccc(C(C)(C)CC)cc2)CC1 (centres undefined) | 0.0*[inhibitor] | 18 | 2.0*[inhibitor] | -21 | 124 | 13 | 110
Cc1ccc(-n2cc(CN3CCC(CO)(Cc4ccccc4)CC3)cn2)cc1 | 107 | 20 | 89 | -2 | . | . | .
CN1CCC(NCCC(c2ccc(F)cc2)c2ccc(Cl)cc2)CC1 (centres undefined) | 10*[inhibitor] | 15 | 4.0*[inhibitor] | -49 | 150 | 37 | 106
COC(=O)c1ccc(CN2C(=O)NC(Cc3c[nH]c4ccccc34)C2=O)cc1 (centres undefined) | 100 | 4 | 100 | 3 | . | . | .
